TDP1 cell noCPT – qHTS for Inhibitors of human tyrosyl-DNA phosphodiesterase 1 (TDP1): qHTS in cells in absence of CPT. Potency, µM (doses to about 46.2 µM), inactives show top-dose activity change, negative = growth inhibition, most hits filed as inhibitors. DT40 Tdp1-/- hTDP1 cells, no CPT, ATP luminescence, 48 h. hit rate 15% among 420,000; note: nearly all actives have a fitted effect of over 55% in size
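Stably hTDP1-transfected Tdp1-null chicken DT40 cells were treated with library compounds minus camptothecin and grown for at least 48 hr at 37 °C, after which cellular ATP was quantified by luminescence.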
KAT2A inh – blocks human GCN5L2 histone acetyltransferase; Potency, µM (top dose mostly 58.9 µM), for the others: at the highest dose activity change, negative = inhibition, actives largely listed as inhibitors; hit rate 0.21% among 390,000; GCN5L2 HAT assay, ThioGlo1 CoA-SH fluorescence; AID 504327
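Enzyme at 20nM final was mixed with library compounds for 15 min at room temperature. Peptide H3(1-25) at 75uM, acetyl-CoA at 70uM and ThioGlo1 at 50uM were then added. Plates were read immediately and after 20 min (Ex340nm/Em540nm).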
VDR inh – vitamin D3 receptor (human) inhibition; P11473; VDR-SRC2-3 peptide fluorescence polarization, 2 h; Potency, µM, inactives show max response, negative = inhibition, most hits filed as inhibitors; hit rate 0.93% among 400,000
Target sequence (P11473 whole entry, looked up): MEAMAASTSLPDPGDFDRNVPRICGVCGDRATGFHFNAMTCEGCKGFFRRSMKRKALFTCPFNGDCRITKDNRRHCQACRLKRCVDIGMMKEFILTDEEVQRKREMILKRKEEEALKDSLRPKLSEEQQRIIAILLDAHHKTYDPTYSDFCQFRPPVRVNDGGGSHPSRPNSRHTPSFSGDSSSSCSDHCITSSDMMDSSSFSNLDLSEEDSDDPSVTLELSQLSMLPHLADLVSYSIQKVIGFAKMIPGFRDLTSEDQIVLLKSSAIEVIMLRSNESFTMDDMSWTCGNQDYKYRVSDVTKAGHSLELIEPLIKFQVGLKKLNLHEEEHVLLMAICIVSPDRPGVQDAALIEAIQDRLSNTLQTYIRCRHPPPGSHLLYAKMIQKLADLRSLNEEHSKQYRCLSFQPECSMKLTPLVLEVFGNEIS
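Two reagent solutions held at 4 deg C in the dark were dispensed, compounds pinned at 23 nl, and the mixture incubated 2 h at room temperature. Read-out: fluorescence polarization of VDR–SRC2-3 peptide binding.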
PLK1 PBD inh – blocks phosphopeptide binding to human PLK1 polo-box domain; P53350; Plk1 PBD binding of FITC phosphopeptide, fluorescence polarization; Potency, µM, inactives show max response, negative = inhibition, most hits filed as inhibitors; hit rate 2.8% among 360,000; AID 720504; note: series mostly up to about 57 µM; nearly all actives have a fitted effect of over 65% in size
TDP1 inh – inhibitors of human tyrosyl-DNA phosphodiesterase TDP1; hit rate 0.28% among 350,000; recombinant TDP1, AlphaScreen DNA substrate cleavage; Q9NUW8; Potency, µM (series often up to 130 µM), inactives show at the highest dose activity change, negative = inhibition, usual class: inhibitors; AID 485290; note: nearly all actives have a fitted effect of over 40% in size
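Signal: AlphaScreen proximity between streptavidin donor and anti-FITC acceptor beads on intact substrate. Reaction: Tdp1 1 nM, substrate 15 nM final, 5 min RT after 15 min compound preincubation.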
TDP1 cell CPT – growth inhibition of DT40 Tdp1-/-;hTDP1 cells with camptothecin (screen for TDP1 inhibitors); chicken DT40 Tdp1-/-;hTDP1 cells + 20 nM CPT, ATP luminescence, 48 h; Potency, µM (doses to about 46.2 µM), inactives show at the highest dose activity change, negative = growth inhibition, usual class: inhibitors; hit rate 12% among 420,000; note: nearly all actives have a fitted effect of over 55% in size
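Chicken DT40 Tdp1-/- cells stably complemented with human TDP1 were seeded at 400 cells/well in medium containing 20 nM camptothecin, exposed to pin-transferred compounds, and grown at 37 °C for at least 48 hr. Viability was read as ATP luminescence.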
An asterisk follows results filed as active; ? = inconclusive; . = no result given; [ ] = dose if it differs, or a comment. Sampled rows, rich in hits. Any-hit rate of the full collection: about 18%. Calls come from the whole dose curve; as a rule, active = well fitted curve in the direction sought with a large enough effect; inconclusive = small, poorly fitted or top-dose-only effect, or another doubt; inactive = no such curve, though single readings can be large; an effect the other way counts as inactive or inconclusive. % is set by controls: 0 for no effect and ±100 for the full control effect; potency is the fitted concentration of half-maximal effect.

SMILES | TDP1 cell noCPT | KAT2A inh | VDR inh | PLK1 PBD inh | TDP1 inh | TDP1 cell CPT
Cc1nnsc1NC(=O)OCc1ccc(C(C)(C)C)cc1 | 8.2µM* | -6.2% | 1.9% | -8.4% | 5.2% | 14.6µM*
CCOCC(=O)Nc1nnc(Cc2ccc(OC)c(OC)c2)s1 | 1.0% | -3.6% | -21.2% | 26.7µM* | 5.0% | -26.9%
CCC(CO)Oc1cc(NCc2ccc(C)cc2)c2ncn(C(C)C)c2c1 (stereo unspecified) | ? | -8.7% | -11.1% | -1.2% | 10.3% | ?
CC1CCCN(Cc2c(O)ccc3c2O/C(=C\c2ccco2)C3=O)C1 (stereo unspecified) | 25.9µM* | -23.6% | -19.1% | ? | -8.9% | 14.6µM*
O=S(=O)(NCc1cn2ccccc2n1)c1ccccc1F | -2.2% | -9.4% | 0.4% | -8.0% | -0.6% | -1.8%
CCC1S/C(=N/N=C/c2ccco2)N(Cc2ccc(F)cc2)C1=O (stereo unspecified) | ? | ? | -8.9% | -16.6% | . | ?
CC(=O)c1ccc(S(=O)(=O)NCCOc2ccccc2)cc1 | ? | . | . | -13.4% | . | -24.6%
CC(=O)c1cccc(-c2ccc3c(c2)C(C)(Cc2ccccc2C#N)C(=O)N3)c1 (stereo unspecified) | ? | . | . | -11.5% | . | 16.4µM*
COc1cc2nc(N3CCOCC3)nc(NC3CCN(Cc4ccccc4)CC3)c2cc1OC | 11.2µM* | . | . | . | . | 15.8µM*
Cc1ncc2c(c1CNS(=O)(=O)N(C)C)CCN(C(=O)c1ccc(-c3ccc(F)cc3)cc1)C2 | ? | . | . | . | . | 7.6%[9.04 µM]
CN(C(=O)C(Cl)Cl)C1CC2C=CC1C2 (stereo unspecified) | -23.7% | 1.2% | 6.0% | -5.8% | -4.1% | -26.7%
Cn1c(O)c(N=NC(=O)c2ccccc2O)c2ccccc21 | 16.4µM* | 28.6% | ? | 3.36µM* | ? | 13µM*
Cc1cccc(N=C2NC(=O)/C(=C/c3cccn3C)S2)c1C | 8.2µM* | -6.4% | 10.0% | -5.9% | . | ?
O=[N+]([O-])c1ccc(Cc2ccccn2)c([N+](=O)[O-])c1 | -26.9% | . | -6.7% | -5.0% | . | ?
CCc1ccc(Cn2c(CNS(=O)(=O)c3ccc4c(c3)CCCC4)nc3cccnc32)cc1 | 16.4µM* | -25.6% | 4.7% | . | 8.8% | ?
CCOC(=O)CN(C)C(=O)C1CC(CO[Si](C)(C)C(C)(C)C)=CN1C(=O)OC(C)(C)C (stereo unspecified) | . | . | 1.7% | . | 3.8% | .
COC(=O)c1ccccc1NC(=O)Nc1cccc(C)n1 | 12.4% | 1.3% | 24.2% | 4.7% | 2.7% | -21.4%
Cc1cccc(C)c1OCc1cc(C(=O)N2CCN(c3ccccc3)CC2C)no1 (stereo unspecified) | -53.4% | -26.4% | -29.0% | 0.3% | 4.6% | -53.6%
COc1ccc(OC)c(-c2ccnc(-n3ncc(C(=O)N(C)CCO)c3C3CC3)n2)c1 | -2.9% | . | . | . | . | -0.7%
COc1ccccc1P(=O)(c1ccccc1)c1ccc([N+](=O)[O-])cc1 (stereo unspecified) | ? | 22.2% | -1.8% | -0.4% | . | 14.0%
CCOc1ccc(C(=O)c2oc3ccccc3c2NC(=O)Cc2coc3cc(C)cc(C)c23)cc1 | -2.9% | -6.7% | 2.2% | . | 1.2% | -2.7%
COc1cccc(CNc2ncnc3cc(OC)c(OC)cc23)c1 | ? | 0.0% | 15.3% | -12.5% | 2.8% | ?
Cc1ccc(CSc2nncn3c2cc2sccc23)cc1 | -14.6% | 2.7% | 6.6% | . | 7.7% | -10.2%
Cn1nc(C(=O)N2CCC(C(N)=O)CC2)c2c1-c1ccccc1SC2 | ? | -3.5% | -0.8% | 2.0% | . | ?
NC(c1csc(Nc2ncccn2)n1)c1ccccc1Cl (stereo unspecified) | 20.6µM* | . | . | 3.6% | . | 20.6µM*
SMILES | TDP1 cell noCPT | KAT2A inh | VDR inh | PLK1 PBD inh | TDP1 inh | TDP1 cell CPT
Cn1nc(-c2ccccc2)cc1NS(=O)(=O)c1ccc(C#N)cc1 | -0.9% | -2.7% | 3.0% | 2.6% | 1.4% | -5.7%
COc1ccc(-n2ccnc(NCCc3ccccc3)c2=O)cc1OC | 20.6µM* | -14.4% | 0.4% | . | 7.9% | ?
CC1=C(C(=O)Nc2ccccc2C)C(c2ccc(C)o2)NC(=S)N1 (stereo unspecified) | 2.3% | 2.5% | -14.1% | -4.5% | -2.6% | -13.7%
CCOC(=O)C1(C)CCCN(C(=O)c2cc(F)ccc2C)C1 (stereo unspecified) | -14.1% | . | . | 5.7% | . | 3.2%
O=C(Nc1cccc2c1CCCC2)C1CCN(c2nnnn2-c2ccccc2)CC1 | 16.4µM* | -4.3% | -3.4% | 3.0% | 2.6% | ?
CC(C)(C)c1ccc(S(=O)(=O)N2CCN(C(=O)C3CCC3)CC2)cc1 | 18.4µM* | -8.5% | -10.1% | -2.8% | 0.4% | 8.2µM*
O=C(CSc1nccn(-c2cccc(F)c2)c1=O)Nc1ccc(Cl)cc1F | -27.8% | -10.1% | 89.1µM* | ? | 12.9% | -4.6%
OC(CNCCc1ccc(C(F)(F)F)cc1)COC(c1ccccc1)c1ccccc1 (stereo unspecified) | ? | 15.3% | 5.5% | -13.2% | . | 18.4µM*
CC(C)NC(=O)c1cc(C2CCCCN2C(=O)c2cc(C(C)(C)C)nn2C)on1 (stereo unspecified) | 13µM* | . | . | -12.5% | . | ?
CC[C@@H]1C(c2cccc(C)c2)=NN(c2ccc(Br)cc2)[C@H]1C(=O)N1CCOC1=O | . | ? | -1.8% | . | -3.1% | .
Cc1nc(-c2ccc(S(=O)(=O)Oc3ccc(Cl)cc3Cl)s2)cs1 | 18.4µM* | -5.3% | -22.5% | -1.9% | -2.5% | 13µM*
C=CCOC(=O)C(C(C)=O)C(NC(=O)OC)c1cccs1 (stereo unspecified) | . | . | . | . | 3.7%[21 µM] | .
COc1ccc(NC(=O)Nc2nnc(-c3ccccc3SCc3ccccc3)s2)cc1 | 6.51µM* | -5.8%[0.501 µM] | 6.9% | -18.2% | 0.7% | 18.4µM*
COc1cc(C=C2C(=O)OC(c3ccccc3)OC2=O)cc(Br)c1O (stereo unspecified) | 23.1µM* | -14.0% | -7.9% | ? | 7.4% | ?
CCOC(=O)Cc1ccc(NC(=O)NCc2cccn2Cc2ccccc2)cc1 | 20.6µM* | -7.3% | 4.8% | . | 9.7% | 13µM*
CCc1cc(=O)oc2c(C)c3c(cc12)CN(CCc1ccccc1OC)CO3 | 20.6µM* | -23.2% | 9.7% | . | 4.9% | -40.8%
O=C(c1ccc(N2CCCC2)c([N+](=O)[O-])c1)N1CCN(c2ccccn2)CC1 | -11.9% | -6.0% | 7.1% | 1.0% | 5.3% | -24.7%

High-throughput results: PubChem BioAssay, National Center for Advancing Translational Sciences (NCATS)
